# JMJD2A Tudor: blocks the human JMJD2A Tudor domain; O75164; AlphaScreen JMJD2A-Tudor / H3K4me3 peptide binding; Potency, µM (series often up to 114 µM), for inactives: at the top dose activity change, negative = inhibition, usual class: inhibitors; hit rate 4.4% among 390,000; also: potency is read from the fitted curve at half-maximal effect; % is scaled to controls: 0 for no effect and ±100 for the full control effect; nearly all actives have a fitted effect of over 50% in size
# G9a inh: G9a (human) methyltransferase inhibition; hit rate 8.8% among 350,000; Potency, µM (doses to about 102 µM), without a hit: top-dose activity, negative = inhibition, most hits filed as inhibitors; AID 504332; Q96KQ7; G9a H3K9 monomethylation, AlphaScreen, 2 h; also: potency is read from the fitted curve at half-maximal effect; % is scaled to controls: 0 for no effect and ±100 for the full control effect; nearly all actives have a fitted effect of over 75% in size
# Target sequence (Q96KQ7 913-1193 limits assumed): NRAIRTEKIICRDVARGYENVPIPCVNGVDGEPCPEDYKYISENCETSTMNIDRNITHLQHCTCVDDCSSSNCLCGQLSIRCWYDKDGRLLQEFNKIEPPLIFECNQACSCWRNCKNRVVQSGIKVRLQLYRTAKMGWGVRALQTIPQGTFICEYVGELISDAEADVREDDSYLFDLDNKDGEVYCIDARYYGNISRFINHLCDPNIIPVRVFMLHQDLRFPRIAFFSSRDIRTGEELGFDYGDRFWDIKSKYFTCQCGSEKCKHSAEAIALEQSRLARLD
#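 G9a (20 nM) preincubated 15 min RT with compounds, then 500 nM biotinylated H3K9 peptide and 20 uM SAM added; 2 h RT reaction. Monomethyl-H3K9 product detected by AlphaScreen with anti-H3K9me1 antibody, streptavidin donor and anti-rabbit IgG acceptor beads.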
# PI5P4K alpha inh: PI5P4K alpha (human) kinase inhibition. PI5P4Kalpha enzyme, ADP-Glo luminescence, 60 min; hits give low values. hit rate 1.2% among 330,000. AID 652105. max response, %. P48426; active = max response of -50% or lower; inconclusive = between -30% and -50%; inactive = -30% or higher; also: value at the top dose of about 77 µM; % is scaled to controls: 0 for no effect and ±100 for the full control effect
# Target sequence (P48426 whole entry, looked up): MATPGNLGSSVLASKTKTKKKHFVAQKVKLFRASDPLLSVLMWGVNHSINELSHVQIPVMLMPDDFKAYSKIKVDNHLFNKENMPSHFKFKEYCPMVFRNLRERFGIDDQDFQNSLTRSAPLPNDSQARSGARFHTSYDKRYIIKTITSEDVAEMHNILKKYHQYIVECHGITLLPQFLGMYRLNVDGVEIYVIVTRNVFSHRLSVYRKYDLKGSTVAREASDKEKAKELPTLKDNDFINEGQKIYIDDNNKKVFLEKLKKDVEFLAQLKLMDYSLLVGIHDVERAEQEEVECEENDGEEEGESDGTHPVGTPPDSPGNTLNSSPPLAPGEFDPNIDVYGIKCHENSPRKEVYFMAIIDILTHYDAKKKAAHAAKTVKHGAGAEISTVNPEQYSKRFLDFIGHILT
#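 ADP-Glo luminescence end-point read after a 60 min room-temperature kinase reaction of PI5P4Kalpha plus substrate, initiated with ATP at 5 microM final. Buffer: 0.038 M HEPES pH 7.4, EGTA, 0.1% CHAPS, 5% DMSO.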
# PLK1 PBD inh: blocks phosphopeptide binding to human PLK1 polo-box domain | P53350 | Plk1 PBD binding of FITC phosphopeptide, fluorescence polarization | Potency, µM, for inactives: max response, negative = inhibition, actives largely listed as inhibitors | hit rate 2.8% among 360,000 | AID 720504; also: potency is read from the fitted curve at half-maximal effect; series mostly up to about 57 µM; % is scaled to controls: 0 for no effect and ±100 for the full control effect; nearly all actives have a fitted effect of over 65% in size
# HP1b chromo inh: HP1-beta chromodomain-methylated histone interaction inhibition; P83916; AlphaScreen HP1-beta / biotin-H3K9me3 peptide binding; Potency, µM (series often up to 114 µM), inactives show top-dose activity change, negative = inhibition, most hits filed as inhibitors; hit rate 0.56% among 390,000; also: potency is read from the fitted curve at half-maximal effect; nearly all actives have a fitted effect of over 70% in size
#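 HP1-beta protein (50 nM final) preincubated 30 min at room temperature with biotinylated H3(1-18)K9me3 peptide (50 nM) in PBS pH 7.4, 0.01% Tween-20, then compound added for 30 min. AlphaScreen streptavidin donor/nickel chelate acceptor beads (10 ug/mL final), 30 min dark, luminescence read.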
# BAZ2B inh: blocks human BAZ2B; hit rate 4.4% among 360,000; Q9UIF8; AlphaScreen BAZ2B-H3K14Ac peptide displacement; Potency, µM (top dose mostly 114 µM), for the others: at the highest dose activity change, negative = inhibition, usual class: inhibitors; AID 504333; also: potency is read from the fitted curve at half-maximal effect; % is scaled to controls: 0 for no effect and ±100 for the full control effect; nearly all actives have a fitted effect of over 60% in size
#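 Compounds, titrated to a top concentration of 110 uM, were incubated 30 min at room temperature with preformed BAZ2B/acetyl-K14 H3 peptide complex (50 nM each). Proximity signal was measured by AlphaScreen after 20 min with beads.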
# TbPYK confirm: confirmation of Trypanosoma brucei pyruvate kinase inhibitors; AID 720569; hit rate 67% among 890; Potency, µM (series often up to 76.9 µM), for the others: top-dose activity change, negative = inhibition, hits mostly inhibitors; recombinant TbPYK, Kinase-Glo ATP luminescence; shares compounds with PLK1 PBD inh; also: potency is read from the fitted curve at half-maximal effect; % is scaled to controls: 0 for no effect and ±100 for the full control effect; nearly all actives have a fitted effect of over 70% in size
# TbPYK ADP-Glo: orthogonal confirmation of Trypanosoma brucei pyruvate kinase inhibitors; shares compounds with PLK1 PBD inh; AID 720584; recombinant TbPYK, ADP-Glo luminescence, 60 min; Potency, µM (highest dose often 76.9 µM), inactives show top-dose activity change, negative = inhibition, usual class: inhibitors; hit rate 62% among 890; also: potency is read from the fitted curve at half-maximal effect; % is scaled to controls: 0 for no effect and ±100 for the full control effect; nearly all actives have a fitted effect of over 75% in size
# Starred values were filed as active, the others as inactive; ? = inconclusive; . = not tested or not shown; [ ] = dose if it differs, or a comment. The list is not random: actives were taken first. Their share in the collection is about 12%. Unless noted, calls follow the shape of the dose curve; as a rule, active = well fitted curve in the direction sought with a large enough effect; inconclusive = small, poorly fitted or top-dose-only effect, or another doubt; inactive = no such curve, though single readings can be large; an effect the other way counts as inactive or inconclusive.
SMILES,JMJD2A Tudor,G9a inh,PI5P4K alpha inh,PLK1 PBD inh,HP1b chromo inh,BAZ2B inh,TbPYK confirm,TbPYK ADP-Glo
O=NN1CCCC1c1cccnc1 (stereo unspecified),.,17%[59 µM],.,.,.,.,.,.
COc1ccc(S(=O)(=O)N(C)C[C@H]2OCCCC[C@H](C)Oc3ccc(N(C)C)cc3C(=O)N([C@H](C)CO)C[C@@H]2C)cc1,.,.,5,-12%,.,.,11µM*,?
CN1C(=O)NC(=O)/C(=C/c2ccc([N+](=O)[O-])s2)C1=O,?,7.1µM*,-56*,2.7µM*,?,50µM*,5µM*,11µM*
CN1C(=O)NC(=O)/C(=C/c2ccc([N+](=O)[O-])o2)C1=O,22µM*,.,-82*,4.7µM*,50µM*,50µM*,8.9µM*,?
CN(C)c1ccc(C=C2C(=O)NC(=S)NC2=O)cc1[N+](=O)[O-],35µM*,7.1µM*,-75*,3.8µM*,?,?,4.5µM*,14µM*
CN(C)CCN(C)CCc1ccc(Cl)c(Cl)c1,.,-2%[59 µM],.,.,.,.,.,.
CN1C(=O)N(C)C(=O)C2(Sc3ccccc3C2=O)C1=O,?,?,.,5.3µM*,8%,-34%,5µM*,?
Fc1cccc(F)c1CN1CCN(c2ccc(Cl)cc2)CC1,-18%,13%,25,-1%,-1%,-7%,.,.
CCOC(=O)CSCCOc1ccc(C=C2C(=O)NC(=O)NC2=O)cc1OC,-19%,22µM*,?,8.4µM*,31%,?,16µM*,?
CN1CCCN(C(=O)COc2ccccc2)CC1,12%,.,0,3%,31%,-2%,.,.
O=C(CNC(=O)c1cccs1)OCC(=O)c1ccc([N+](=O)[O-])cc1,2%,17%[0.501 µM],?,-5%,59%,1%,.,.
CC(C)Nc1ccc(Nc2ccccc2)cc1,50µM*,1.6µM*,?,?,45µM*,28µM*,5µM*,16µM*
Cn1cccc1/C=C1/C(=O)NC(=S)N(Cc2ccc(F)cc2)C1=O,45µM*,10µM*,-94*,0.67µM*,35µM*,25µM*,3.5µM*,?
COc1cc(CNCCc2c[nH]c3ccccc23)cc(OC)c1OC,.,.,1,-3%,.,.,.,.
O=C1NC(=O)C(=Cc2ccc(-c3ccccc3[N+](=O)[O-])o2)C(=O)N1,?,.,0,1.3µM*,-1%,?,?,?
COc1ccc(N2C(=O)/C(=C/c3ccc(C)o3)C(=O)NC2=S)c(OC)c1,50µM*,12%[0.501 µM],?,11µM*,-23%,50µM*,1.4µM*,13µM*
COC(=O)C1=C(C(=O)OC)C2OC1c1cc3ccccc3cc12,89µM*,.,-15,3µM*,1%,.,10µM*,13µM*
CCN(CC)C(=O)c1ccc2c(c1)C1C=CCC1C(C(=O)O)N2 (stereo unspecified),11µM*,1.6µM*,?,7.5µM*,28µM*,25µM*,4µM*,?
O=C(NCCCCc1ccccc1)c1ccccc1Br,-1%,.,2,-2%,53%,.,.,.
Cc1cc(=O)n(-c2ccccc2)n1C,-14%,17%[21.5 µM],-2,-16%,24%,.,.,.
O=C(Cc1ccc(S(=O)(=O)N2CCCC2)s1)N1CCN(c2ccc(F)cc2)CC1,?,?,?,-7%,?,.,.,.
CCOC(=O)c1c(/N=C/C2C(=O)NC(=S)NC2=O)sc2c1CCC2,50µM*,?,-78*,23%,40%,-19%,?,?
COc1c(O)cc2c(c1OC)-c1ccc(SC)c(=O)cc1C(NC(C)=O)CC2 (stereo unspecified),-24%,.,-5,-7%,13%,.,.,.
Cc1ccc(Cl)c(O)c1,.,30%[59 µM],.,.,.,.,.,.
CN(C)c1ccc(C=C2C(=O)NC(=O)NC2=O)cc1[N+](=O)[O-],-14%[11.4 µM],?,?,7.5µM*,11%,.,16µM*,32µM*
SMILES,JMJD2A Tudor,G9a inh,PI5P4K alpha inh,PLK1 PBD inh,HP1b chromo inh,BAZ2B inh,TbPYK confirm,TbPYK ADP-Glo
C=CCC1(CC)C(=O)NC(=S)NC1=O,-12%,.,-2,-3%,10%,.,.,.
COc1cccc(-n2c(/C=C/c3cccc(C)c3)nc3ccccc3c2=O)c1,-15%,2%[59 µM],.,.,14%,-3%,.,.
O=C1NC(=O)C(=Cc2ccccc2[N+](=O)[O-])C(=O)N1,-4%,.,?,12µM*,8%,.,8.9µM*,28µM*
Cc1cc(C=C2C(=O)N(C)C(=S)N(C)C2=O)c(C)n1-c1cccnc1,-31%,8.9µM*,?,2.1µM*,-13%,45µM*,?,?
O=C(Nc1ccc(F)cc1)N1Cc2ccccc2-n2nncc2C1,.,.,4,-18%,.,.,.,.
Cc1cc(C)c(C)c(C(O)(C(=O)O)c2ccccc2)c1 (stereo unspecified),.,.,-25,-8%,.,.,.,.
CC(=O)[C@@H]1CC[C@H]2[C@@H]3CC[C@@H]4CC(=O)CC[C@]4(C)[C@H]3CC[C@]12C,.,26%[59 µM],.,.,.,.,.,.
COC1CC(C)C(OC)c2cc(O)cc(c2O)NC(=O)C(C)=CC=CC(C)C(OC(N)=O)C(C)=CC(C)C1OC (stereo unspecified),89µM*,.,13,19µM*,71µM*,.,?,13µM*
COc1ccc2[nH]c(C)c(CCN3CCC(=O)C(C)C3C)c2c1 (stereo unspecified),?,?,0,-1%,14%,?,.,.
Cn1sc(Cl)cc1=O,.,-27%[12.7 µM],.,.,.,.,.,.
CCOC(=O)c1c(C)n(Cc2ccc(F)cc2)c2ccc(O)cc12,?,-18%[12.7 µM],-1,-14%,-2%,-32%,?,18µM*
O=C1NC(=O)C(=Cc2ccc(-c3cc(Cl)ccc3[N+](=O)[O-])o2)C(=O)N1,25µM*,4µM*,-53*,1.5µM*,?,45µM*,7.1µM*,1.1µM*
O=C(O)CCn1cc(C=C2C(=O)NC(=O)NC2=O)c(-c2ccc(Br)cc2)n1,0%,10µM*,?,2.7µM*,57%,-30%,14µM*,28µM*
